The record followed here is PubChem BioAssay.

Experiment [1] deals with Albumin (Bos taurus) (UniProt P02769). As to the kind of experiment: bovine serum albumin binders on microarray, profiling panel, artefact control for SMM control protein annotation, biochemical, small-molecule microarray, Alexa647 label, 635/667 nm fluorescence (AID 1118).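 Note: score merges 667 nm emission intensity and signal-to-noise per printed compound spot.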 The note with it: BSA-A647 binding, fluorescence 635 nm, higher = more signal.
Chain of Albumin (Bos taurus) (P02769 whole entry, looked up): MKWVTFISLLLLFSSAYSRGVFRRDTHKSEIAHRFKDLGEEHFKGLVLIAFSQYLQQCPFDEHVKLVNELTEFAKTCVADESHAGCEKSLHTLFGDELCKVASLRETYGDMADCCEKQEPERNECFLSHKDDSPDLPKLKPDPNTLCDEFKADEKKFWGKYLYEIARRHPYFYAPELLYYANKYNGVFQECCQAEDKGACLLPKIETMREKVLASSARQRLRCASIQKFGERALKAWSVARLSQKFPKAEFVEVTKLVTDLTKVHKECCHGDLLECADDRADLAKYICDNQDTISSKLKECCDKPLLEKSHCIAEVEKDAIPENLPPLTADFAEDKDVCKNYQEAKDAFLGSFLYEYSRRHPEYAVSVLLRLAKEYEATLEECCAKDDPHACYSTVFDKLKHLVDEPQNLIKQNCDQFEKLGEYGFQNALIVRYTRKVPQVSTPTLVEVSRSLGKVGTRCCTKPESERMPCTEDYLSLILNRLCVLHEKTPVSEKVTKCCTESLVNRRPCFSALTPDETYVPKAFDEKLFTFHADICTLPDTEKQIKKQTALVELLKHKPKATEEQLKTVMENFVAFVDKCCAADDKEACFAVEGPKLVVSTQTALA
Experiment [2] in a line: small-molecule microarray binders of probe aXIP, primary screen, biochemical, NeuroSMM set, 635/667 nm fluorescence (AID 1119).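 Note: probe is the protein aXip251-270 applied at 1 µg/mL to compound-printed slides; binding of probe to printed compounds measured as 667 nm fluorescence plus signal to noise.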 The note with it: higher = more signal, called active from +8 up or from −8 down.
Experiment [3] is described as follows: small-molecule binders of probe aNOTCH3, primary screen, biochemical, small-molecule microarray, 635/667 nm fluorescence (AID 1120).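 Note: probe is a biotin-tagged antibody raised against NOTCH3 rather than NOTCH3 protein; score merges spot fluorescence near 667 nm with spot signal to noise.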 The note with it: higher = more signal.
Experiment [4] can be described thus: small-molecule binders of probe aNOTCH2, primary screen, biochemical, small-molecule microarray, 635/667 nm fluorescence (AID 1121).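 Note: score merges feature fluorescence read at 667 nm with its signal to noise.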 The note with it: higher = more signal.
In experiment [5] the target is Carbonic anhydrase 2 (Homo sapiens) (UniProt P00918). As to the kind of experiment: CAII small-molecule binders, profiling panel, biochemical, small-molecule microarray, Alexa647-labelled CAII (AID 1122). The note with it: CAII-A647 binding fluorescence, higher = more signal.
Experiment [6] in a line: COS7 lysate on small-molecule microarray, probe aHis, 635 nm (AID 1123).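 Note: z-score combines 667nm fluorescence intensity with signal-to-noise per printed compound spot.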 The note with it: COS7 cell lysate, fluorescence, higher = more signal.
The nature of experiment [7]: compound binding in COS7 lysate, probe aLAP1, primary screen, cell lysate, small-molecule microarray (AID 1124).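 Note: lysate comes from COS7 cells expressing LAP1 and is applied at 0.3 µg/mL; score merges spot fluorescence near 667 nm with signal-to-noise over triplicate slides.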 As to conditions: probe aLAP1, fluorescence, higher = more signal.
The subject of experiment [8] is Sam68 (KHDRBS1). As to the kind of experiment: Sam68 small-molecule binders, primary screen, biochemical, small-molecule microarray, 635 nm fluorescence (AID 1125).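 Note: score merges 667 nm channel intensity with signal to noise over triplicate slides.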 As to conditions: small-molecule microarray binding, higher = more signal.
In experiment [9] the test system is Chordin-like protein 2 (CHRDL2). As to the kind of experiment: CHRDL2 small-molecule binders, primary screen, biochemical, small-molecule microarray, 635 nm fluorescence (AID 1126).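 Note: printed compound slides probed with Chrdl2 protein at 4 µg/mL for 1 h at 4 C; score merges 667 nm emission intensity with signal to noise over three replicate slides.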 The note with it: small-molecule microarray binding, fluorescence 635 nm; higher = more signal.
Experiment [10] deals with Concanavalin-A (Canavalia ensiformis) (UniProt P02866). As to the kind of experiment: ConA small-molecule binders, primary screen, artefact control for SMM control protein annotation, biochemical, small-molecule microarray, Alexa647 label, 635 nm (AID 1127).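 Note: z combines 667 nm emission intensity with signal-to-noise across three replicate slides.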 The note with it: ConA-A647 binding fluorescence, higher = more signal.
Chain of Concanavalin-A (Canavalia ensiformis) (P02866 whole entry, looked up): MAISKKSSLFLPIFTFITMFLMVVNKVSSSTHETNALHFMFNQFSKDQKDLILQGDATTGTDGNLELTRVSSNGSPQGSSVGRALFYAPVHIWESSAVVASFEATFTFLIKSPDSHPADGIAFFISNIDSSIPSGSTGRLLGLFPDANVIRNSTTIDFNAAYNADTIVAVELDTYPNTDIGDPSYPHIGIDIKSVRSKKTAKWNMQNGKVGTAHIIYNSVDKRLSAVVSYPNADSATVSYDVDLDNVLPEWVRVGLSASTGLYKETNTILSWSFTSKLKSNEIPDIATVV

Active and inactive are the calls of the source.

Regarding `CCOC(=O)NN=C1C[C@@H](O)[C@@H](O)[C@@H]2[C@@H]3C(=O)N([C@@H](C)c4ccccc4)C(=O)[C@@H]3CC[C@H]12`, the composite z-score was 0.0904 in [1]; -0.0647 in experiment [3]; -0.0424 in experiment [4]; -0.119 in experiment [5]; -0.156 in experiment [6]; -0.111 in [7]. Further, the composite z-score in experiment [8] was found to be 0.338; in experiment [9], 0.183; in [10], 0.297. In addition, the composite Z-score in [2] was -0.36 (inactive).

For `CCOC(=O)[C@H](Cc1ccccc1)NC(=O)CCC1CC(OC(=O)NCCc2ccc(F)cc2)CC2(CCCC(COC(=O)NCCCN3CCCC3=O)O2)O1` (stereo not given in full), the composite z-score in [1] is 0.468; in experiment [3], 0.0479; in experiment [4], -0.078; in experiment [5], 0.0851; in experiment [6], 0.776; in experiment [7], 0.129. Besides, the composite z-score in [8] was 1.29; in experiment [9], 0.294; in experiment [10], 1.1. Also, in experiment [2], the composite Z-score was 0.0773 (inactive).

With `CC(CCN1CCc2nc(-c3ccccc3)c(-c3ccccc3)cc2C1)=NOC[C@@H](O)COCc1ccco1`, the composite z-score in [1] was 0.148; in experiment [3], 0.062; in [4] it was -0.153; in [5], 0.0111; in [6], 0.197; in experiment [7], -0.202. The figures for the composite z-score in [8], in experiment [9] and in experiment [10] were 1.08, 1.03 and 0.501, respectively. The composite Z-score in experiment [2] is 0.0366 (inactive).

With `C[C@@H]1NC(=O)[C@@H](C)COC(=O)[C@H](C)NC(=O)[C@@H](C)COC1=O`, the composite z-score in experiment [1] was 0.591; in experiment [3], -0.0339; in experiment [4] it was -0.0907; in [5], 0.394; in experiment [6], 0.1; in [7], -0.706. Also, the composite z-score in experiment [8] stood at 0.769; in experiment [9], 0.316; in experiment [10], 0.513. For the same compound, the composite Z-score in [2] was -0.152 (inactive).

For `CC(C)=NO[C@H](C)c1cn([C@H](CO)Cc2ccccc2)nn1`, the composite z-score in [1] is 0.364; in experiment [3], -0.0932; in experiment [4], -0.123; in [5], 0.13; in experiment [6] it was 0.559; in [7], -0.536. The composite z-score in experiment [8] is 0.444; in [9] it was -0.0691; in [10] it was 1.1. For the same compound, the composite Z-score in experiment [2] is -0.178 (inactive).

As to `O=C1[C@H]2[C@H]3[C@H](O)[C@H](O)CC(=NOCc4ccccc4)[C@@H]3CC[C@H]2C(=O)N1c1ccc(F)cc1F`, the composite z-score in experiment [1] was 0.137; in experiment [3], 0.0303; in [4] it was -0.157; in experiment [5] it was 0.243; in [6], 0.0305; in [7] it was -0.294. In addition, the composite z-score was -0.806 in [8], 0.0594 in [9] and 0.175 in [10]. For the same compound, the composite Z-score in [2] was -0.155 (inactive).

`CC(C)(C)N1C(=O)[C@H]2[C@H]3[C@H](O)[C@H](O)CC(=O)[C@@H]3CC[C@H]2C1=O`: the composite z-score was 0.061 in [1]; -0.0918 in [3]; 0.0811 in experiment [4]; 0.113 in [5]; 0.113 in experiment [6]; 0.102 in experiment [7]. The composite z-score in experiment [8] was found to be 0.0236; in [9], 0.265; in [10], 0.395. Further, the composite Z-score in experiment [2] is 0.302 (inactive).

For the compound `C[C@@H](c1ccccc1)N1C(=O)[C@H]2[C@H]3[C@H](O)[C@H](O)CC(=NOCc4ccccc4)[C@H]3CC[C@H]2C1=O`, the composite z-score is 0.437 in experiment [1]; -0.0288 in [3]; -0.147 in [4]; 0.388 in [5]; 0.797 in experiment [6]; 0.771 in experiment [7]. In addition, the composite z-score in [8] amounted to 1.17; in experiment [9], 0.365; in experiment [10] it was 0.951. The composite Z-score in experiment [2] is -0.325 (inactive).

`COC(=O)[C@@H]1CC[C@H](C)[C@@H](c2ccc(C)cc2)N1C(=O)c1ccc(C=NO[C@@H](C)c2cn([C@H](CO)Cc3ccccc3)nn2)cc1`: the composite z-score in experiment [1] is 0.597; in [3], 0.217; in experiment [4], -0.09; in experiment [5], 0.097; in experiment [6] it was 1.2; in [7] it was -0.151. The composite z-score is 1.32 in [8], 0.892 in [9] and 0.81 in experiment [10]. Moreover, the composite Z-score in experiment [2] is -0.222 (inactive).

Regarding `Cn1c(=O)n2n(c1=O)[C@H]1[C@H](O)[C@@H]3O[C@@H]3C(=NOCc3ccccc3)[C@H]1CC2`, the composite z-score in [1] was 0.0494; in experiment [3] it was -0.112; in experiment [4], -0.14; in experiment [5], 0.487; in experiment [6], 0.444; in [7], -0.0493. Moreover, the composite z-score in [8] was 0.557; in [9] it was -0.37; in experiment [10] it was -0.136. Besides, in experiment [2], the composite Z-score is -0.054 (inactive).

For the compound `C[C@@H]1CC[C@H]2C(=O)O[C@@H](COc3ccc(C(C)(C)C)cc3)CN2[C@@H]1c1ccc(Br)cc1`, the composite z-score was 0.0192 in [1]; -0.21 in experiment [3]; -0.14 in experiment [4]; -0.408 in [5]; -0.0056 in experiment [6]; -0.239 in experiment [7]. Moreover, the composite z-score in [8] was -0.558; in [9], -0.614; in experiment [10], -0.619. Further, the composite Z-score in experiment [2] was -0.695 (inactive).

On to `COC(=O)[C@@H]1CC[C@H](C)[C@@H](c2ccc(C)cc2)N1C(=O)c1ccc(C=NO[C@@H]2O[C@H](COC(C)=O)[C@@H](OC(C)=O)[C@H](OC(C)=O)[C@H]2OC(C)=O)cc1`, for which the composite z-score in experiment [1] was 0.322; in experiment [3] it was -0.217; in experiment [4], -0.0596; in [5], -0.0477; in experiment [6], 0.234; in experiment [7] it was 0.116. The figures for the composite z-score in experiment [8], in [9] and in [10] were 1.05, 0.452 and 1.01, respectively. Besides, in experiment [2], the composite Z-score is 0.265 (inactive).

Regarding `CO[C@@H]1COC(=O)[C@@H](C)COC(=O)[C@@H](C)NC(=O)CC=C[C@@H]1C`, the composite z-score is -0.647 in experiment [1]; -0.16 in experiment [3]; -0.208 in experiment [4]; -0.425 in experiment [5]; -0.566 in experiment [6]; 0.262 in experiment [7]. Moreover, the composite z-score in experiment [8] was 0.0411; in experiment [9], 1.6; in experiment [10] it was -0.988. Moreover, the composite Z-score in experiment [2] is -0.377 (inactive).

Consider `CSCC[C@@H]1NC(=O)CC=C[C@@H](C)COC(=O)[C@@H](C)COC1=O`, for which the composite z-score in experiment [1] was -1.1; in experiment [3], -0.155; in [4], -0.175; in [5], -0.762; in experiment [6], -1.1; in experiment [7], 0.145. In addition, the composite z-score in [8] is -0.399; in experiment [9] it was 0.683; in experiment [10], -2.02. Moreover, the composite Z-score in experiment [2] is 0.517 (inactive).

Consider `COC(=O)[C@H](C)NC(=O)CCC1CC(OC(=O)NCc2ccc3c(c2)OCO3)CC2(CCCC(COC(=O)NCC(c3ccccc3)c3ccccc3)O2)O1` (stereo not given in full), for which the composite z-score in [1] is 0.409; in [3] it was 0.0159; in [4], -0.123; in experiment [5], 0.478; in [6], 1.29; in experiment [7], 0.165. Moreover, the values for the composite z-score in experiment [8], in [9] and in experiment [10] were 1.29, 0.738 and 1.12, respectively. The composite Z-score in experiment [2] was 0.265 (inactive).

As for `CC(C)(C)N1C(=O)[C@H]2[C@H]3[C@H](O)[C@H](O)CC(=NO[C@@H]4O[C@H](CO)[C@@H](O)[C@H](O)[C@H]4O)[C@H]3CC[C@H]2C1=O`, the composite z-score is -0.383 in experiment [1]; 0.0864 in experiment [3]; 0.0037 in experiment [4]; 0.182 in [5]; 0.276 in [6]; -0.12 in experiment [7]. The composite z-score in experiment [8] was 0.217; in experiment [9], 0.926; in experiment [10] it was -0.409. Also, the composite Z-score in experiment [2] is 0.674 (inactive).

In the case of `CO[C@H]1COC(=O)CC=C[C@H](C)COC(=O)[C@@H](C)NC(=O)CC=C[C@@H]1C`, the composite z-score in experiment [1] was -0.854; in experiment [3] it was -0.179; in [4] it was -0.14; in [5], -0.532; in experiment [6], -1.13; in [7], 0.487. For the same compound, the composite z-score is 0.339 in [8], 1.56 in experiment [9] and -0.582 in experiment [10]. The composite Z-score in experiment [2] is 0.842 (inactive).
